{"source": "PubChem BioAssay AID1508600", "about": "(Functional Genomics Laboratory (NCATS/FGL), 2020)", "note": "Hit rate of the full screen: of about 53,000 sequences, about 3,700 (7%) were called active. This is one part of a sample in which actives are shown more often than they occur. Values without a mark were called inactive.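 How the source made its calls: active means gene knockdowns whose robust z-score for IL-1 alpha signal is at least 2 or at most -2, so actives lie on both sides; inactive means the rest.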"}
{"assay": "Components of the Cytosolic LPS Sensing Pathway: Gene Identification via Genome-wide siRNA Screen;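 further: robust z of the log signal after scaling to non-targeting control siRNA wells of the plate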", "conditions": "RAW264.7 macrophages, IL-1a HTRF, actives lie on both sides, screened at 100 nM (by protocol), cells primed 5 h with Pam3CSK4 first", "procedure,_shortened": "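Knockdown: 100 nM siRNA, 48h, RAW264.7. Stimulation: Pam3CSK4 5 h, then LipidA via TransIT-TKO 24 h. Output: supernatant IL-1a HTRF, negative-control-normalized, log robust z-score; viability by CellTiter-Glo.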"}
{"sequence": "GGGCUGUGGAAACAAUUUATT against Zpld1", "z-score": "2.32 (active)"}
{"sequence": "GGCAAGUCUGUGUGCAGAUTT against Olfr267", "z-score": 0.579}
{"sequence": "CCUAUGCUUUUUUGUAAGATT against Il13ra2", "z-score": 0.126}
{"sequence": "GGGAGGAGAGGACAAAUUATT against Ywhae", "z-score": 1.66}
{"sequence": "GGCAACAAUAGUUCAGAAGTT against Rps6ka5", "z-score": 1.5}
{"sequence": "GGAGAAGAAGGUUCUUGCCTT against Hoxb13", "z-score": -1.03}
{"sequence": "GCUACACAUGGGAACUAACTT against 4631405J19Rik", "z-score": 1.51}
{"sequence": "GGUUGGAAAUUGGACAGGATT against Col6a3", "z-score": "2.22 (active)"}
{"sequence": "CCUACUCAAGAAGCUCAGUTT against Hpse", "z-score": "-2.47 (active)"}
{"sequence": "GGGUUGAAAGAGCUUGCCATT against Vmn1r198", "z-score": "-2.56 (active)"}
{"sequence": "CCAGUCAUCAUGCUACACGTT against Slc19a3", "z-score": 0.473}
{"sequence": "CGAUGCUGAUGUAUCAAAGTT against Phkb", "z-score": 1.48}
{"sequence": "GCUGUCUCGUCAUUUAAGATT against Dym", "z-score": -0.461}
{"sequence": "GGUGAAGAAAGCACUAGUUTT against Olfr979", "z-score": -0.873}
{"sequence": "GGACUAUUCACACUAAGUCTT against Them5", "z-score": -0.214}
{"sequence": "GGAAGAUGCCAUCUUACACTT against Borcs7", "z-score": "2.5 (active)"}
{"sequence": "GGGAGCUAAGAAGAUUCAUTT against Mul1", "z-score": 0.89}
{"sequence": "GCAUUUAAUGGCAUUACUGTT against Otol1", "z-score": 0.596}
{"sequence": "GGAAUAUGUGUGGACUAGATT against Tor3a", "z-score": -0.265}
{"sequence": "CGGACACACAGUUGAUCCGTT against Cct6b", "z-score": "-2.15 (active)"}
{"sequence": "GGAAAAGGAAUUCUCCAGATT against Atrip", "z-score": 0.624}
{"sequence": "GGAUCAGGAAGUAAACUUCTT against S100a6", "z-score": "2.57 (active)"}
{"sequence": "GGGAGAUUAAUCAAGAACUTT against Ccnc", "z-score": 0.809}
{"sequence": "GGAUCGGUGAGAUUGUAGCTT against Phyhd1", "z-score": -0.177}
{"sequence": "GGAUGGAACAUAUGAUUAGTT against Vmn1r234", "z-score": 0.653}
{"sequence": "GGGCUAAUUGUGAACAUUUTT against Slc7a1", "z-score": "3.35 (active)"}
{"sequence": "GGUUCUUAGGAGUUAACUCTT against Klf16", "z-score": "2.71 (active)"}
{"sequence": "GGAAAAAAACUUGCUGGAUTT against Ppp3ca", "z-score": -0.681}
{"sequence": "GCUGGUCUUUCAAGUCAAGTT against Stat5b", "z-score": "2.62 (active)"}
{"sequence": "GGUGUCAACAUUGCAUACUTT against Gatad2b", "z-score": 1.62}
{"sequence": "GGUAUUUAAGUGAUACAUCTT against Ddost", "z-score": -0.321}
{"sequence": "GGAGAGUAUGGACAGUAUUTT against Pgc", "z-score": "2.96 (active)"}
{"sequence": "CCAAAGCUAGGUCAUUUUATT against Slc31a2", "z-score": 0.72}
{"sequence": "GCUGAAUGCGACAUUUAUATT against Hk2", "z-score": 0.668}
{"sequence": "GGUCCCAGUCUAUGAAAACTT against Pym1", "z-score": 1.81}
{"sequence": "UGAAGCUGUCCCGGACUAATT against Shf", "z-score": 0.731}
{"sequence": "GGAACAAAAACUGGUGCGCTT against Emilin2", "z-score": "2.07 (active)"}
{"sequence": "GCCAGUUAUGAGCAACACCTT against Slc46a1", "z-score": "-2.14 (active)"}
{"sequence": "UACUACAACCGCACAGUGATT against Tmc6", "z-score": 0.522}
{"sequence": "GGUUUUCAAAUGUCUAUCATT against Pithd1", "z-score": "2.37 (active)"}
{"sequence": "GGAAGUCAAGCAAAAGUUUTT against Hsd17b7", "z-score": -0.516}
{"sequence": "CCUUACCACUUGAAGAUGGTT against Ephx1", "z-score": -1.2}
{"sequence": "GUUCUAGGCCUCCUGAAGCTT against Dohh", "z-score": -0.808}
{"sequence": "GGUGGAAGAUUAGUGACUUTT against Trim38", "z-score": 1.63}
{"sequence": "CGGAAGAAGUUAUUUAGAATT against 1700006J14Rik", "z-score": 0.87}
{"sequence": "GGAAACCAACUUCAGCCUGTT against Gfra1", "z-score": -0.0125}
{"sequence": "GGAUGAAAAUCUCUGUCCUTT against Trpa1", "z-score": 0.604}
{"sequence": "GCUGAAUGGAAGGAAGUUGTT against Wdr83os", "z-score": -1.32}
{"sequence": "GGCCAAACUGGAUUACUUATT against Tmprss11c", "z-score": 1.26}
{"sequence": "GGCCUACGAAGUGCAAAGATT against Sipa1l3", "z-score": -0.667}
{"sequence": "GCAAAACCCAACAACUCUGTT against Lig3", "z-score": 1.05}
{"sequence": "GGCUUUAAUGAAAUUAUGGTT against Asap2", "z-score": 1.4}
{"sequence": "GGUACAGAAUAUGUCACAGTT against Olfm3", "z-score": 0.627}
{"sequence": "GGGCCUGAAAAGACCAUCATT against Olfr124", "z-score": -0.424}
